# Molecular target: ADORA2B
# Test: pooled miR-30 sensor sort-seq; sequence = guide strand
# Settings: shRNA
# Further: reference of the scale not given here.
row,Sequence,sensor-assay potency score (higher = more potent)
1,TCCCACTCTTGACATCTGCTTG,-0.99
2,TTGAAATATACCATGTAGCTCA,0.0522
3,ATTTTGTGAAAAGTGTAGCGGA,-0.0457
4,TTCATTCGTGGTTCCATCCCAG,-0.119
5,TTTATTTTTCCATTGCCTCTAA,0.2
6,TTGGTGGCACTGTCTTTACTGT,-1.19
7,TAAATATATTTGTCAATCCTTG,-0.669
8,TTCACAATGAAAACCAGCCGTG,-0.942
9,TTAGAATCCATTCAAGCTGTTG,-0.667
10,TTTCCTTGTGAGGTGTAGCTAT,-0.397
11,AAACTTTTATACCTGAGCGGGA,-0.968
12,TAATCCACACAGTAAAAGCAGC,-1.13
13,TTTGTCAATCCTTGGAGCCTAC,-0.74

# Molecular target: ADRA1D
# Test: as above
# Settings: shRNA
row,Sequence,sensor-assay potency score (higher = more potent)
1,TTCTTCTCACGGGAGAACTTGA,-1.13
2,TAGGGACACAGCCTCCACCTCT,-1.05
3,ATAGTTGGTGACGGTCTGCAGG,-1.13
4,TTGCGCTCGGTCATGATGGCTG,-0.179
5,TTCACGATGAAATAGTTGGTGA,-0.48
6,TACCGGTCCACGGAGATGGTGC,-1.15
7,TAGATGAGCGGGTTCACGCAGC,-0.546
8,TGAGAGGATGACAAGCAGGTTA,-0.372
9,TACCGCAGAAGCGCTCGTCAGG,-1.24
10,TTGGCCGCTTTCTTCTCACGGG,-0.602
11,ATGCGCAGCACCACCTCGGAGG,-1.52
12,TTGGTGACGGTCTGCAGGTGGC,-1.18
13,TAGTCGGCCAATTCGTAGGCCT,-0.797
14,TACGGTGGCGCTCAGCAGCAGG,-1.13
15,AAGAAGAAAGGGAACCAGCAGA,-0.303
16,TAGAAGGAGCACACGGAGGAGA,-0.379
17,TAGTTGGTGACGGTCTGCAGGT,-0.977
18,TACATGACCACGATGACCGCCA,0.517
19,TTGGCGCGCAGCTGGGTCGTGG,-1.53
20,TGCTGTAGTCGGCCAATTCGTA,-0.975
21,TTCAGCTGCGGGAACAAGGAGC,-0.905
22,TGACAAGCAGGTTACCTGCCAC,-0.511

# Molecular target: ADRA2B
# Test: as above
# Settings: shRNA
row,Sequence,sensor-assay potency score (higher = more potent)
1,TTCAGTGAGCTGTTGCAGTAGC,0.233
2,ATAACAGGGTTCAGTGAGCTGT,-0.793
3,TACACCTCGCACCACGTGCGCC,-1.33
4,TTCGAGTGTCCGTTGACCTCTC,0.0234
5,TAACAGGGTTCAGTGAGCTGTT,-0.17
